For 28 molecules, Potency results are on record in PubChem BioAssay (NCATS).

Test [1] concerns the target Calcium and integrin-binding protein 1 (Homo sapiens) (UniProt Q99828). The test can be described thus: Primary qHTS for Identification of Calcium Integrin Binding Protein 1 (CIB1) Competitor (AID 1508620; active means well fitted curve in the direction sought with a large enough effect; an effect the other way counts as inactive or inconclusive;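 further: GST tagged CIB1 binding a fluorescein labelled alphaIIb integrin peptide tracer; top concentration of the series differs between compounds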). The procedure, abridged: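 CIB1-GST (1 uM final) and compound incubated 15 min at room temperature before adding FITC-alphaIIb peptide tracer (100 nM final). Competition for binding read by fluorescence polarization (ex 480, em 540) after another 15 min at room temperature.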
A general note: Quantitative high-throughput screening tests each substance at several concentrations.

For test [2], the target named is Cytochrome P450 2D6 (Homo sapiens) (UniProt P10635). The experiment in a line: Cytochrome P450 family 2 subfamily D member 6 (CYP2D6) small molecule antagonists: luciferase biochemical (cell-free) qHTS assay (AID 1645840). Further: nearly all actives have a fitted effect of over 55% in size. Further: potency means the concentration at half of the fitted maximal effect. In a few lines: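 P450-Glo CYP2D6 system: proluciferin substrate converted by enzyme to luciferin, read by luminescence proportional to activity. Enzyme-substrate mix with compound 10 min at room temperature, then NADPH regeneration 1 h before detection reagent.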
Sequence of Cytochrome P450 2D6 (Homo sapiens) (P10635 whole entry, looked up): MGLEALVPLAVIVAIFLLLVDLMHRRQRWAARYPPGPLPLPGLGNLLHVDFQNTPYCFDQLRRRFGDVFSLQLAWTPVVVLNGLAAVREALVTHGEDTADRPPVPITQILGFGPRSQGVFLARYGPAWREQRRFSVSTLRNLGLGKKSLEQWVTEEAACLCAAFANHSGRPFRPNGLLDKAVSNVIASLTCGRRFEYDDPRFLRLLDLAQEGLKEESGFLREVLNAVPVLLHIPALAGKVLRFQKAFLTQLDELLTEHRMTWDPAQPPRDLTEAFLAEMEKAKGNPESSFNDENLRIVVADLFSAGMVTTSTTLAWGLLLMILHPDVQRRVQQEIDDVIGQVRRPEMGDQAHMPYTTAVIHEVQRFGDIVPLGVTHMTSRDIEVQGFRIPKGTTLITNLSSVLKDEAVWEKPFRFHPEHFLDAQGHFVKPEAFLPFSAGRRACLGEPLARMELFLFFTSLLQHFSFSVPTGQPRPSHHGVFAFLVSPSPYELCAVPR

Test [3] concerns the target Cytochrome P450 2C9 (Homo sapiens) (UniProt P11712). The experiment in a line: Cytochrome P450 family 2 subfamily C member 9 (CYP2C9) small molecule antagonists: luciferase biochemical (cell-free) qHTS assay (AID 1645842). Further: nearly all actives have a fitted effect of over 55% in size. Further: potency means the concentration at half of the fitted maximal effect. The procedure, abridged:
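P450-Glo CYP2C9 system: proluciferin substrate with enzyme in mix containing 0.4% BSA, 10 min at room temperature, then NADPH regeneration solution added and incubated 1 h at 37C. Detection reagent stopped reaction; luminescence read after 20 min as RLU.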

The target in test [4] is N-terminal Xaa-Pro-Lys N-methyltransferase 1 (Homo sapiens) (UniProt Q9BV86). The experiment in a line: Confirmatory qHTS for Inhibitors of N-terminal methyltransferase 1 (NTMT1): MTaseGlo Assay (AID 1645874; active means well fitted curve in the direction sought with a large enough effect; an effect the other way counts as inactive or inconclusive; further: nearly all actives have a fitted effect of over 65% in size; further: potency means the concentration at half of the fitted maximal effect). The procedure, abridged:
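Enzyme mix (125 nM NTMT1, 100 uM SAM) + compound, 15 min RT; + 1 uM SPKRIA, 30 min RT, dark; MTase-Glo reagent 30 min, detection solution 30 min; luminescence. % inhibition vs no-enzyme/DMSO controls, 4-parameter Hill fit.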

A short description of test [5]: Primary qHTS for inhibitors of nuclear receptor binding SET domain protein 2 (NSD2) in an isogenic RCH-ACV NSD2 p.E1099K mutant (9B) (AID 1645876; active means well fitted curve in the direction sought with a large enough effect; an effect the other way counts as inactive or inconclusive; further: nearly all actives have a fitted effect of over 70% in size; further: potency means the concentration at half of the fitted maximal effect).

Results filed as inconclusive are left out. Calls of active or inactive are those of the source. Unless noted, the call rests on the fitted dose curve; in most records, active means well fitted curve in the direction sought with a large enough effect in the repeat runs; inconclusive means weak or mixed curves; inactive means no such curve, though single readings can be large; an effect the other way counts as inactive or inconclusive.

Sequence of Calcium and integrin-binding protein 1 (Homo sapiens) (Q99828 whole entry, looked up): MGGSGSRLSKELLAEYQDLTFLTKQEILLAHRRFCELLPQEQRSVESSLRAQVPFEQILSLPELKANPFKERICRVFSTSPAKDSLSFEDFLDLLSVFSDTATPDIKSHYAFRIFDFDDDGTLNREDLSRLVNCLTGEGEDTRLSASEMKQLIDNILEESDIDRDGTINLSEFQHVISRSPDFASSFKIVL
Sequence of Cytochrome P450 2C9 (Homo sapiens) (P11712 whole entry, looked up): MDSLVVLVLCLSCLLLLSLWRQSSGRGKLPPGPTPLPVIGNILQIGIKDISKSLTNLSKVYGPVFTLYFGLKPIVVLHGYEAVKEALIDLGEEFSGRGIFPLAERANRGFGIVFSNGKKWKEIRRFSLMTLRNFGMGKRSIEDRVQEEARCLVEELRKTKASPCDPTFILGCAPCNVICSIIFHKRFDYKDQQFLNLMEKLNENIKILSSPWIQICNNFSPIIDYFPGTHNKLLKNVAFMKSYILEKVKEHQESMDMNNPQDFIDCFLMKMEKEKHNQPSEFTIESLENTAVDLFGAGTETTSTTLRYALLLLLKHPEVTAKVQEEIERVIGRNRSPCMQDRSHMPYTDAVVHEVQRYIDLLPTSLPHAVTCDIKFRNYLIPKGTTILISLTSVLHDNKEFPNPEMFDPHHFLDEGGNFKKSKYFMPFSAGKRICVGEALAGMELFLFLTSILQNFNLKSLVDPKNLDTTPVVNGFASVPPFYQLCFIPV
Sequence of N-terminal Xaa-Pro-Lys N-methyltransferase 1 (Homo sapiens) (Q9BV86 whole entry, looked up): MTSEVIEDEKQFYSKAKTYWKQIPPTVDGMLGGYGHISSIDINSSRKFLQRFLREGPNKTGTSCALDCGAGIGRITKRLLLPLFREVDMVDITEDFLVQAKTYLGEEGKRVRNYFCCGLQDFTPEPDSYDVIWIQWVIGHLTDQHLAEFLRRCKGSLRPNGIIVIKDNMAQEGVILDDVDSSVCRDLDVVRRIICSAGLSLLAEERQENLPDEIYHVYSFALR

For the molecule `CCn1c(=O)c(-c2ccn[nH]2)cc2c(C)nc(N)nc21`, the Potency result in test [1], in test [2] and in test [4] was “inactive” each time. Further, the Potency in test [3] was 26.8 µM (active); in test [5], 0.934 µM (active).
On to `C[C@@H]1CN(Cc2ccccc2)C[C@H]1c1nc2c(cnn2C2CCOCC2)c(=O)[nH]1`, for which the Potency result in test [1], in test [2], in test [3] and in test [5] was “inactive” throughout.
As for `O=C1CC2(CCCC2)[C@H](O)C(=O)N1CCCCN1CCN(c2ncccn2)CC1`, the Potency entry in test [1] and in test [5] was “inactive” in each case. Moreover, the Potency in test [2] was 12 µM (active); in test [3], 10.7 µM (active).
With `Cc1ccc(-c2ccc3ncc4c(c3n2)n(C2CCN(C(=O)[C@H](C)O)CC2)c(=O)n4C)cn1`, the Potency result in test [1] and in test [2] was “inactive” throughout. Also, the values for the Potency in test [3], in test [4] and in test [5] were 10.7 µM (active), 39.8 µM (active) and 0.0742 µM (active), respectively.
Turning to `Cc1ccc(C(=O)N(CCCN)C(c2oc3cc(Cl)ccc3c(=O)c2Cc2ccccc2)C(C)C)cc1` (configuration not stated), the Potency result in test [1] and in test [5] was “inactive” each time. For the same molecule, the Potency in test [2] and in test [3] was 10.7 µM (active) throughout.
`C[C@@H](Oc1cc(-n2cnc3ccc(OC4CCN(C)CC4)cc32)sc1C(N)=O)c1ccccc1C(F)(F)F`: the Potency entry in test [1] was “inactive”. For the same molecule, the Potency in test [2] was 8.49 µM (active); in test [3], 8.49 µM (active); in test [4], 12.6 µM (active); in test [5], 0.0325 µM (active).
With `O=C(O)c1cccc(S(=O)(=O)N2CCc3ccccc3C2)c1`, the Potency result in test [1], in test [2], in test [3] and in test [5] was “inactive” in each case.
Take `COc1ccc(CC2NCCc3c2[nH]c2ccc(C)cc32)cc1OC` (configuration not stated): the Potency result in test [1] was “inactive”. The Potency is 0.239 µM (active) in test [2] and 10.7 µM (active) in test [3].
As to `N#Cc1ccc(-c2cnc3[nH]cc(NC(=O)c4cccnc4)c3c2)cc1`, the Potency result in test [1] and in test [2] was “inactive” in each case. In addition, the Potency is 2.68 µM (active) in test [3] and 7.28 µM (active) in test [5].
In the case of `CON(C)C(=O)[C@H](O)[C@H](Cc1ccccc1)NC(=O)c1cc2cc(Cl)ccc2[nH]1`, the Potency result in test [1] was “inactive”. In addition, the results for the Potency in test [2] and in test [3] were 21.3 µM (active) and 10.7 µM (active), respectively.
With `NC1CCC(Nc2cc(-c3cccc(NCc4cccc(F)c4)n3)c(Cl)cn2)CC1` (configuration not stated), the Potency entry in test [1] is “inactive”. Also, the values for the Potency in test [2], in test [3] and in test [5] were 15.1 µM (active), 2.13 µM (active) and 0.0817 µM (active), respectively.
As for `O=C(CCc1ccccc1)N1CCC(O)(Cn2cnc3cc(Cl)ccc3c2=O)CC1`, the Potency result in test [1] is “inactive”. Besides, the figures for the Potency in test [2] and in test [3] were 4.25 µM (active) and 10.7 µM (active), respectively.
As to `N#Cc1cnc2cnc(NCc3cccnc3)cc2c1Nc1ccc(F)c(Cl)c1`, the Potency result in test [1] is “inactive”. For the same molecule, the results for the Potency in test [2] and in test [3] were 0.756 µM (active) and 1.2 µM (active), respectively.
For `CN(CCc1ccc(Nc2ncc(-c3cccnc3)s2)cc1)Cc1ccccc1`, in test [1], the Potency result was “inactive”. The figures for the Potency in test [2], in test [3] and in test [5] were 1.2 µM (active), 12 µM (active) and 8.17 µM (active), respectively.
As for `Cc1ccc(-c2c(C(=O)CF)n(CCCO)c3ncnc(N)c23)cc1`, the Potency entry in test [1] and in test [2] was “inactive” in each case. Further, in test [3], the Potency was 21.3 µM (active).
With `NC(=O)c1cnc(NCCc2ccc(O)c(Cl)c2)nc1NCc1ccccc1`, the Potency entry in test [1] was “inactive”. Also, the Potency in test [2] was 15.1 µM (active); in test [3] it was 6.74 µM (active); in test [5], 1.29 µM (active).
The corresponding values for `CC1COC(Nc2ccc3ncnc(Nc4ccc(OCc5nccs5)c(Cl)c4)c3c2)=N1` (configuration not stated) are “inactive”, 10.7 µM (active), 10.7 µM (active) and 16.3 µM (active).
In the case of `NC(=O)C(CCC(F)(F)F)N(Cc1ccc(-c2ncon2)cc1F)S(=O)(=O)c1ccc(Cl)cc1` (configuration not stated), in test [1], the Potency result was “inactive”. Also, the Potency in test [2] was 12 µM (active); in test [3], 1.51 µM (active).
In the same order, the values of `CC(C)c1cccc2c(-c3ccccc3)cc(-c3ccc(-c4ccc(C(=O)O)cc4)[nH]3)nc12` are “inactive”, “inactive” and 7.56 µM (active).
On to `Cc1c(C(=O)Nc2ccc(N3CC(C)OC(C)C3)nc2)cccc1-c1ccc(OC(F)(F)F)cc1` (configuration not stated), for which the Potency result in test [1], in test [2] and in test [3] was “inactive” throughout.
`O=C1CCC(c2ccccc2)(C2CCN(Cc3ccc(I)cc3)CC2)C(=O)N1` (configuration not stated): the Potency result in test [1] and in test [3] was “inactive” throughout. The Potency in test [2] is 13.5 µM (active).
In the case of `O=C(Nc1ccc(S(=O)(=O)C(F)(F)F)cc1)C1=CCN(c2ncccc2C(F)(F)F)CC1`, the Potency entry in test [1] and in test [4] was “inactive” throughout. Also, the Potency is 7.56 µM (active) in test [2], 3.01 µM (active) in test [3] and 7.28 µM (active) in test [5].
`CCc1cnn2c(NCc3ccc[n+]([O-])c3)cc(N3CCCCC3CCO)nc12` (configuration not stated): the Potency entry in test [1] and in test [2] was “inactive” in each case. Also, the Potency in test [3] is 15.1 µM (active); in test [5] it was 0.0092 µM (active).
For the molecule `O=C(CN1C(=O)C2(CCCC2)NCC1c1cc(F)cc(F)c1)Nc1ccc2c(c1)CC1(C2)C(=O)Nc2ncccc21` (configuration not stated), the Potency entry in test [1], in test [2] and in test [5] was “inactive” in each case. The Potency in test [3] was 3.01 µM (active).
In the case of `Cc1ccccc1-n1c([C@H](C)Nc2nc(N)nc3nc[nH]c23)nc2cccc(C)c2c1=O`, the Potency entry in test [1] is “inactive”. For the same molecule, the Potency was 16.9 µM (active) in test [2], 1.34 µM (active) in test [3] and 0.0649 µM (active) in test [5].
The corresponding values for `Cc1cccc(/C=N/Nc2cc(N3CCOCC3)n3nc(-c4ccncc4)cc3n2)c1` are “inactive”, 3.79 µM (active), 1.34 µM (active) and 0.578 µM (active).
On to `CNC(=O)c1ccccc1Nc1nc(Nc2ccc3c(c2OC)CCCC(N2CCN(CCO)CC2)C3)ncc1Cl` (configuration not stated), for which the Potency entry in test [1] and in test [3] was “inactive” throughout. Moreover, the Potency in test [2] is 15.1 µM (active); in test [5] it was 6.49 µM (active).
Take `C#CCN(Cc1cc2c(=O)[nH]c(C)nc2cc1Br)c1ccc(C(=O)NCc2cccnc2)cc1`: the Potency result in test [1], in test [2] and in test [5] was “inactive” in each case. The Potency in test [3] is 3.01 µM (active).
